{"source": "PubChem BioAssay (NCI)", "note": "About 83,000 compounds went through this panel and 20% of them were active in at least one assay; those are over-represented in the sample as a whole.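 How to read the values: 0–100, growth inhibition (40 = 60% inhibited); 0, no net growth; -100 to 0, cell death (-40 = 40% of starting cells died; -100 = all dead).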 Values without a mark were called inactive. The source made the active and inactive calls. How the source made its calls: active means growth percent below 10; inactive means the rest."}
{"tested_on": "RPMI-8226 leukemia", "test": "NCI-60 one-dose screen, 48 h (100 = growth as untreated, 0 = no growth, -100 = all killed)", "details": "10 µM"}
{"smiles": "OCC1OC(n2ccc3c(NO)ncnc32)C(O)C1O", "note": "(stereo unspecified)", "growth": "-21.7% (active)"}
{"smiles": "C[C@]12CC[C@@H]3c4ccc(OS(=O)(=O)O)cc4CC[C@H]3[C@@H]1CC[C@@H]2NS(=O)(=O)c1ccc(-c2ccccc2)cc1", "growth": "32.4%"}
{"smiles": "CCN1CCN(CCC(=O)Nc2cccc(-n3cc(-c4ccncc4)c(-c4ccc(Cl)c(OC)c4)n3)c2)CC1", "growth": "-38.8% (active)"}
{"smiles": "COc1ccc(-c2nnc(SCC(=O)Nc3ccc(C(=O)/C=C/c4ccccc4)cc3)n2-c2ccccc2)cc1OC", "growth": "23.4%"}
{"tested_on": "OVCAR-8 ovarian", "test": "NCI-60 one-dose screen, 48 h (100 = growth as untreated, 0 = no growth, -100 = all killed)", "details": "10 µM"}
{"smiles": "COc1ccc(-c2onc(N)c2-c2cc(OC)c3c(c2)OCO3)cc1", "growth": "39.3%"}
{"smiles": "C[C@]12CC[C@@H]3c4ccc(O)cc4CC[C@H]3[C@@H]1CC[C@@H]2NS(=O)(=O)c1ccc(C(F)(F)F)cc1", "growth": "57%"}
{"smiles": "O=C(CSc1nnc(-c2ccc(Cl)cc2)o1)Nc1ccc(C(=O)/C=C/c2ccc(Cl)cc2)cc1", "growth": "100%"}
{"smiles": "Cc1cc(CCNC=O)c(C)c2c1sc1ccccc12", "growth": "97.9%"}
{"smiles": "COc1cc2cc(Oc3ccc(NC(=O)c4ccc(Cl)c(C(F)(F)F)c4)cc3)c(C)nc2cc1OC", "growth": "27.7%"}
{"smiles": "CC(C)(C)c1ccc(S(=O)(=O)N[C@H]2CC[C@H]3[C@@H]4CCc5cc(O)ccc5[C@H]4CC[C@]23C)cc1", "growth": "50%"}
{"smiles": "COc1cc2cc(Oc3ccc(NC(=O)c4cccc(C(F)(F)F)c4)cc3)c(C)nc2cc1OC", "growth": "42.5%"}
{"smiles": "COc1ccc(/C=C2\\CCCC3=C2NC(N)=NC3c2ccc(OC)c(OC)c2)cc1OC", "note": "(stereo unspecified)", "growth": "10.6%"}
{"smiles": "Cc1c(Cl)cccc1NC(=O)CN1CCOCC1", "growth": "106%"}
{"smiles": "CC(C)(C)OC(=O)N1CCc2c(sc3ncnc(N/N=C/c4ccc(Br)cc4)c23)C1", "growth": "73.7%"}
{"smiles": "CCCCc1oc2ccccc2c1C(=O)c1cc(I)c(OCCN(CC)CC)c(I)c1", "growth": "-10% (active)"}
{"smiles": "CCc1c2c(nc3ccc(OC(=O)N4CCC(N5CCCCC5)CC4)cc13)-c1cc3c(c(=O)n1C2)COC(=O)[C@]3(O)CC", "growth": "28.1%"}
{"smiles": "NS(=O)(=O)Oc1ccc(-c2ccc3sccc3c2)cc1", "growth": "102%"}
{"smiles": "O=C(Nc1ccc(OS(=O)(=O)c2ccccc2)cc1)C1CCCCC1", "growth": "94.6%"}
{"smiles": "S=c1cnc2ccccc2[nH]1", "growth": "96.2%"}
{"smiles": "COc1cc(-c2nn(-c3cccc(NC(=O)NCCNC(=O)c4cccc(C(F)(F)F)c4)c3)cc2-c2ccncc2)ccc1Cl", "growth": "44.1%"}
{"smiles": "C[C@@H](O)[C@H]1C(=O)N2C(C(=O)O)=C(SCCN=CN)C[C@H]12", "growth": "-10.1% (active)"}
{"smiles": "CC[C@@H](C(=O)[C@@H](C)[C@@H](O)[C@H](C)[C@@H]1O[C@@H]([C@@H](CC)C(=O)O)CC[C@@H]1C)C1O[C@]2(C=CC(=O)[C@]3(CC[C@@](C)([C@H]4CC[C@](O)(CC)[C@H](C)O4)O3)O2)[C@H](C)C[C@@H]1C", "note": "(stereo partly specified)", "growth": "44.4%"}
{"smiles": "CCC(c1ccc(OC)cc1)C(CC)c1ccc(O)c(CN2CCN(C)CC2)c1", "note": "(stereo unspecified)", "growth": "67%"}
{"smiles": "COc1ccc(C(=O)N2C=Cc3ccccc3C2C#N)cc1", "note": "(stereo unspecified)", "growth": "100%"}
{"smiles": "Cc1cc(SC#N)cc(C(C)(C)C)c1O", "growth": "99.9%"}
{"smiles": "COc1ccc(-c2n[nH]nc2-c2cc(OC)c3c(c2OC)OCO3)cc1", "growth": "43%"}
{"smiles": "CN1C(C(=O)Nc2ccccn2)=C(O)c2sc(Cl)cc2S1(=O)=O", "growth": "95.9%"}
{"smiles": "Clc1ccc2c(c1)C(N1CCNCC1)=Nc1ccccc1O2", "growth": "73.2%"}
{"smiles": "CC(C)(C)c1ccc(S(=O)(=O)N[C@H]2CC[C@H]3[C@@H]4CCc5cc(O)c([N+](=O)[O-])cc5[C@H]4CC[C@]23C)cc1", "growth": "59.6%"}
{"smiles": "COc1cc(-c2csc(NC(=O)Nc3ccc(Cl)c(C(F)(F)F)c3)n2)cc(OC)c1OC", "growth": "4.2% (active)"}
{"smiles": "Brc1ccc2c(c1)-c1ccccc1C1=NCCN12", "growth": "-11.3% (active)"}
{"smiles": "CC(C)N(CCOc1cccc(-c2nc3sccn3c2-c2ccnc(S(C)(=O)=O)n2)c1)C(C)C", "growth": "79.2%"}
{"smiles": "Cc1ccc(/C=C/C(=O)C(=O)/C=C/c2ccc(C)cc2)cc1", "growth": "109%"}
{"smiles": "O=C(Nc1cc(Cl)cc2c1-c1ccc(Cl)cc1C2O)C(Cl)Cl", "note": "(stereo unspecified)", "growth": "86.5%"}
{"smiles": "COc1cc(Cc2cc(-c3ccccc3)n[nH]c2=O)cc(OC)c1OC", "growth": "75.2%"}
{"smiles": "Cc1cc(C(C#N)c2ccc(Cl)cc2)c(Cl)cc1NC(=O)c1cc(I)cc(I)c1O", "note": "(stereo unspecified)", "growth": "53.4%"}
